Assay results as given in PubChem BioAssay (NCI).
About 83,000 compounds went through this panel and 20% of them were active in at least one assay; those are over-represented in the sample as a whole.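 Values shown are percent growth following 48 h exposure of cells in 96-well plates to a single concentration of compound; below 10 was considered active.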 A number with no mark means an inactive call. Calls of active or inactive are those of the source.

Tests used:
Assay in all cases: NCI-60 one-dose screen, 48 h (100 = growth as untreated, 0 = no growth, -100 = all killed)
Details in all cases: 10 µM unless noted
OVCAR-8 ovarian = system: OVCAR-8 ovarian
OVCAR-5 ovarian = system: OVCAR-5 ovarian
OVCAR-4 ovarian = system: OVCAR-4 ovarian
SK-OV-3 ovarian = system: SK-OV-3 ovarian
IGROV1 ovarian = system: IGROV1 ovarian
OVCAR-3 ovarian = system: OVCAR-3 ovarian
HS 578T breast = system: HS 578T breast
NCI/ADR-RES ovarian = system: NCI/ADR-RES ovarian
RPMI-8226 leukemia = system: RPMI-8226 leukemia

## O=C(/C=C/c1ccccc1)n1c(-c2ccc(Cl)cc2)nc2ccccc21
OVCAR-8 ovarian
  growth: -31.3% (active)
OVCAR-5 ovarian
  growth: -48.1% (active)
OVCAR-4 ovarian
  growth: 30%
SK-OV-3 ovarian
  growth: 24%
IGROV1 ovarian
  growth: 10.4%
OVCAR-3 ovarian
  growth: -57.2% (active)
HS 578T breast
  growth: 20%
NCI/ADR-RES ovarian
  growth: 10.8%

## O=C(NCCCN1CCN(CCCNC(=O)C2CCCCC2)CC1)C1CCCCC1
OVCAR-8 ovarian
  growth: 101%
OVCAR-5 ovarian
  growth: 104%
OVCAR-4 ovarian
  growth: 102%
SK-OV-3 ovarian
  growth: 91.6%
IGROV1 ovarian
  growth: 104%
OVCAR-3 ovarian
  growth: 99.3%
NCI/ADR-RES ovarian
  growth: 112%

## O=C(CCC(=O)OC1CCCC1)OC1CCCC1
RPMI-8226 leukemia
  growth: 95.1%
OVCAR-8 ovarian
  growth: 91.6%
OVCAR-5 ovarian
  growth: 98.7%
OVCAR-4 ovarian
  growth: 107%
SK-OV-3 ovarian
  growth: 110%
IGROV1 ovarian
  growth: 110%
OVCAR-3 ovarian
  growth: 102%
NCI/ADR-RES ovarian
  growth: 105%

## O=c1c2cccc3c(Nc4ccc(F)cc4)ccc(c32)c2nc3ccccc3n12
OVCAR-8 ovarian
  growth: 89.3%
OVCAR-5 ovarian
  growth: 84.8%
OVCAR-4 ovarian
  growth: 76%
SK-OV-3 ovarian
  growth: 101%
OVCAR-3 ovarian
  growth: 94%
HS 578T breast
  growth: 73.6%
NCI/ADR-RES ovarian
  growth: 91.4%

## CCOC(=O)c1cc(/C(=N\O)c2cc(OC)c(OC)c(OC)c2)n2cc(C)cc(C)c12
OVCAR-8 ovarian
  growth: 41.8%
OVCAR-5 ovarian
  growth: 64.3%
OVCAR-4 ovarian
  growth: 20.7%
SK-OV-3 ovarian
  growth: 37.8%
IGROV1 ovarian
  growth: 57.5%
HS 578T breast
  growth: 11.4%
NCI/ADR-RES ovarian
  growth: 22.6%

## Cc1ccc2c(c1)ncn2-c1ncnc2c1CC(C)c1ccccc1N2C (stereo not drawn)
RPMI-8226 leukemia
  growth: -9.63% (active)
OVCAR-5 ovarian
  growth: 54.8%
OVCAR-4 ovarian
  growth: 46.5%
SK-OV-3 ovarian
  growth: 29.6%
IGROV1 ovarian
  growth: 16.3%
OVCAR-3 ovarian
  growth: 9.32% (active)
HS 578T breast
  growth: 20.2%
NCI/ADR-RES ovarian
  growth: 17.1%

## COC(=O)c1ccc(C)cc1
RPMI-8226 leukemia
  growth: 102%
OVCAR-8 ovarian
  growth: 103%
OVCAR-5 ovarian
  growth: 110%
OVCAR-4 ovarian
  growth: 105%
SK-OV-3 ovarian
  growth: 99.6%
OVCAR-3 ovarian
  growth: 106%
NCI/ADR-RES ovarian
  growth: 106%

## CC(Br)C(OC(=O)c1ccccc1Cl)c1cc2c(cc1Br)OCO2 (stereo not drawn)
RPMI-8226 leukemia
  growth: 92.2%
OVCAR-8 ovarian
  growth: 94.8%
OVCAR-5 ovarian
  growth: 89.6%
OVCAR-4 ovarian
  growth: 77.9%
SK-OV-3 ovarian
  growth: 124%
IGROV1 ovarian
  growth: 68.9%
HS 578T breast
  growth: 88.2%
NCI/ADR-RES ovarian
  growth: 85.1%

## Cc1cc(C(=O)CSc2nc3ccccc3c(=O)[nH]2)c(C)n1C
RPMI-8226 leukemia
  growth: 91.6%
OVCAR-8 ovarian
  growth: 96.4%
OVCAR-5 ovarian
  growth: 90.8%
OVCAR-4 ovarian
  growth: 123%
SK-OV-3 ovarian
  growth: 108%
IGROV1 ovarian
  growth: -33.9% (active)
OVCAR-3 ovarian
  growth: 91%
NCI/ADR-RES ovarian
  growth: 103%

## Cn1cc(C=O)c2ccccc21
RPMI-8226 leukemia
  growth: 98.4%
OVCAR-5 ovarian
  growth: 101%
OVCAR-4 ovarian
  growth: 101%
SK-OV-3 ovarian
  growth: 101%
IGROV1 ovarian
  growth: 88.6%
OVCAR-3 ovarian
  growth: 106%
HS 578T breast
  growth: 107%
NCI/ADR-RES ovarian
  growth: 100%

## COc1ccc(-c2cn[nH]c2-c2cc(OC)c3c(c2)OCCO3)cc1
OVCAR-8 ovarian
  growth: 26.1%
OVCAR-5 ovarian
  growth: 48.1%
OVCAR-4 ovarian
  growth: 73.7%
SK-OV-3 ovarian
  growth: 15.9%
IGROV1 ovarian
  growth: 50.2%
OVCAR-3 ovarian
  growth: -36.6% (active)
HS 578T breast
  growth: 3.05% (active)
NCI/ADR-RES ovarian
  growth: 9.78% (active)

## CN(C)c1ccc(-c2ccc(-c3ccc(C(=N)N)cn3)o2)cc1
RPMI-8226 leukemia
  growth: -43.4% (active)
OVCAR-8 ovarian
  growth: -54.7% (active)
OVCAR-5 ovarian
  growth: -25% (active)
OVCAR-4 ovarian
  growth: -17.3% (active)
SK-OV-3 ovarian
  growth: -24.4% (active)
IGROV1 ovarian
  growth: -26.8% (active)
OVCAR-3 ovarian
  growth: -96.7% (active)
NCI/ADR-RES ovarian
  growth: 22.5%

## NC(=O)NNC(=O)c1ccccc1
RPMI-8226 leukemia
  growth: 103%
OVCAR-8 ovarian
  growth: 110%
OVCAR-5 ovarian
  growth: 109%
OVCAR-4 ovarian
  growth: 108%
SK-OV-3 ovarian
  growth: 123%
OVCAR-3 ovarian
  growth: 111%
HS 578T breast
  growth: 108%
NCI/ADR-RES ovarian
  growth: 103%

## COc1ccc2c(c1)C=CC(C#N)N2C(=O)c1ccccc1 (stereo not drawn)
RPMI-8226 leukemia
  growth: 22%
OVCAR-8 ovarian
  growth: 15.4%
OVCAR-5 ovarian
  growth: 47.1%
OVCAR-4 ovarian
  growth: 25.4%
SK-OV-3 ovarian
  growth: 43.5%
OVCAR-3 ovarian
  growth: -23.7% (active)
HS 578T breast
  growth: 14.9%
NCI/ADR-RES ovarian
  growth: 6.62% (active)

## O=C1CCC(=O)N1Cc1ccccc1
RPMI-8226 leukemia
  growth: 109%
OVCAR-8 ovarian
  growth: 108%
OVCAR-5 ovarian
  growth: 97.7%
OVCAR-4 ovarian
  growth: 96.9%
SK-OV-3 ovarian
  growth: 113%
HS 578T breast
  growth: 102%
NCI/ADR-RES ovarian
  growth: 89.8%

## C=CCOc1ccc(/C(O)=C2\C(=O)C(=O)N(c3nccs3)C2c2ccccc2F)cc1 (stereo not drawn)
OVCAR-5 ovarian
  growth: 122%
OVCAR-4 ovarian
  growth: 81.3%
SK-OV-3 ovarian
  growth: 109%
IGROV1 ovarian
  growth: 3.7% (active)
OVCAR-3 ovarian
  growth: 93.5%
HS 578T breast
  growth: 104%
NCI/ADR-RES ovarian
  growth: 119%

## c1ccc([P+](CCC[P+](c2ccccc2)(c2ccccc2)c2ccccc2)(c2ccccc2)c2ccccc2)cc1
OVCAR-8 ovarian
  growth: 70.6%
OVCAR-5 ovarian
  growth: 89.7%
OVCAR-4 ovarian
  growth: 66.7%
SK-OV-3 ovarian
  growth: 93.2%
IGROV1 ovarian
  growth: 59.1%
OVCAR-3 ovarian
  growth: 54.1%
HS 578T breast
  growth: 94.8%
NCI/ADR-RES ovarian
  growth: 104%

## Cn1c(-c2nonc2NC(=O)c2ccc(F)cc2)nc2ccccc21
OVCAR-8 ovarian
  growth: 96.6%
OVCAR-5 ovarian
  growth: 117%
OVCAR-4 ovarian
  growth: 114%
SK-OV-3 ovarian
  growth: 111%
IGROV1 ovarian
  growth: 104%
OVCAR-3 ovarian
  growth: 119%
HS 578T breast
  growth: 110%
NCI/ADR-RES ovarian
  growth: 106%
